Test results reported in PubChem BioAssay AID1159580 (chemical genetic matrix, 2015).
In all, about 5,500 compounds went through this assay and about 2,000 (36%) were called active. Another 18% or so got no clear call; they are omitted. Cut-off read from the data, not from the text of the source: active = normalized growth mostly below about 0.91 (no sharp cut-off); inconclusive = no clear call, values can overlap the other calls; inactive = mostly above about 0.92. This is one part of the list.

Assay: chemical genetic growth profiling, strain panel (AID 1159580);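 note: tested at 20 µM; growth read once vehicle control cultures reached saturation at 30 °C; 1 = growth at the plate median or of vehicle wells; lower values mean less growth of the strain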
Conditions: growth OD

Measured: normalized growth

CC(=O)Oc1ccc(C(c2ccc(OC(C)=O)cc2)c2ccccn2)cc1
inactive: S. cerevisiae deletion strains, locus YJR075W, strain HOC1, hits give low values 0.978 | S. cerevisiae deletion strains, locus YKL009W, strain mrt4, hits give low values 0.985 | S. cerevisiae deletion strains, locus YKL068W, hits give low values 1 | S. cerevisiae deletion strains, locus YKL085W, strain MDH1 (second series), hits give low values 0.986 | S. cerevisiae deletion strains, locus YKL085W, strain MDH1, hits give low values 0.986 | S. cerevisiae deletion strains, locus YKL160W, strain elf1, hits give low values 1.03 | S. cerevisiae deletion strains, locus YKL190W, strain CNB1, hits give low values 0.989 | S. cerevisiae deletion strains, locus YKR001C, strain vps1, hits give low values 0.984 | S. cerevisiae deletion strains, locus YKR026C, strain gcn3, hits give low values 1.01 | S. cerevisiae deletion strains, locus YKR091W, strain srl3, hits give low values 1.02 | S. cerevisiae deletion strains, locus YLL001W, strain dnm1, hits give low values 1.01 | S. cerevisiae deletion strains, locus YLL026W, hits give low values 1.02 | S. cerevisiae deletion strains, locus YLL041C, strain sdh2, hits give low values 1.03 | S. cerevisiae deletion strains, locus YLR027C, strain aat2, hits give low values 1.02 | S. cerevisiae deletion strains, locus YLR039C, strain RIC1, hits give low values 0.986 | S. cerevisiae deletion strains, locus YLR058C, strain SHM2, hits give low values 0.984 | S. cerevisiae deletion strains, locus YLR102C, strain apc9, hits give low values 0.995 | S. cerevisiae deletion strains, locus YLR113W, strain HOG1, hits give low values 0.953 | S. cerevisiae deletion strains, locus YLR221C, strain rsa3, hits give low values 1.02 | S. cerevisiae deletion strains, locus YLR258W, strain gsy2, hits give low values 1.03 | S. cerevisiae deletion strains, locus YLR262C, strain YPT6 (second series), hits give low values 1.01 | S. cerevisiae deletion strains, locus YLR262C, strain YPT6, hits give low values 0.969 | S. cerevisiae deletion strains, locus YLR268W, strain sec22, hits give low values 0.992 | S. cerevisiae deletion strains, locus YLR320W, strain mms22, hits give low values 1 | S. cerevisiae deletion strains, locus YLR330W, strain CHS5, hits give low values 0.988 | S. cerevisiae deletion strains, locus YLR342W, strain FKS1 (second series), hits give low values 1.02 | S. cerevisiae deletion strains, locus YLR342W, strain FKS1, hits give low values 1.01 | S. cerevisiae deletion strains, locus YLR357W, strain rsc2, hits give low values 1.08 | S. cerevisiae deletion strains, locus YLR370C, strain arc18, hits give low values 1.03 | S. cerevisiae deletion strains, locus YLR371W, strain rom2, hits give low values 0.983 | S. cerevisiae deletion strains, locus YLR384C, strain iki3, hits give low values 1.02 | S. cerevisiae deletion strains, locus YLR418C, strain cdc73, hits give low values 0.999 | S. cerevisiae deletion strains, locus YML016C, strain PPZ1, hits give low values 0.981 | S. cerevisiae deletion strains, locus YML032C, strain rad52, hits give low values 0.998 | S. cerevisiae deletion strains, locus YML120C, strain ndi1, hits give low values 1 | S. cerevisiae deletion strains, locus YML124C, strain tub3, hits give low values 0.992 | S. cerevisiae deletion strains, locus YMR058W, strain fet3, hits give low values 1.01 | S. cerevisiae deletion strains, locus YMR078C, strain ctf18, hits give low values 0.985 | S. cerevisiae deletion strains, locus YMR125W, strain sto1, hits give low values 1.02 | S. cerevisiae deletion strains, locus YMR129W, hits give low values 1.02 | S. cerevisiae deletion strains, locus YMR205C, strain PFK2, hits give low values 0.985 | S. cerevisiae deletion strains, locus YMR223W, strain ubp8, hits give low values 0.987 | S. cerevisiae deletion strains, locus YMR231W, strain pep5, hits give low values 1.02 | S. cerevisiae deletion strains, locus YMR263W, strain SAP30, hits give low values 0.963 | S. cerevisiae deletion strains, locus YMR307W, strain GAS1, hits give low values 0.934 | S. cerevisiae deletion strains, locus YNL067W, strain RPL9B, hits give low values 0.965 | S. cerevisiae deletion strains, locus YNL071W, strain lat1, hits give low values 1.01 | S. cerevisiae deletion strains, locus YNL183C, strain NPR1, hits give low values 0.928 | S. cerevisiae deletion strains, locus YNL209W, strain ssb2, hits give low values 1 | S. cerevisiae deletion strains, locus YNL233W, strain BNI4, hits give low values 0.971 | S. cerevisiae deletion strains, locus YNL248C, strain rpa49, hits give low values 1.03 | S. cerevisiae deletion strains, locus YNL250W, strain rad50, hits give low values 0.98 | S. cerevisiae deletion strains, locus YNL271C, strain bni1, hits give low values 0.985 | S. cerevisiae deletion strains, locus YNL298W, strain CLA4, hits give low values 0.989 | S. cerevisiae deletion strains, locus YNL307C, strain MCK1, hits give low values 0.989 | S. cerevisiae deletion strains, locus YNL322C, strain KRE1 (second series), hits give low values 1.01 | S. cerevisiae deletion strains, locus YNL322C, strain KRE1, hits give low values 1 | S. cerevisiae deletion strains, locus YNR049C, strain mso1, hits give low values 1.01 | S. cerevisiae deletion strains, locus YNR052C, strain pop2, hits give low values 0.997 | S. cerevisiae deletion strains, locus YOL012C, strain htz1 1.18 | S. cerevisiae deletion strains, locus YOL147C, strain pex11, hits give low values 0.979 | S. cerevisiae deletion strains, locus YOR001W, strain rrp6, hits give low values 0.973 | S. cerevisiae deletion strains, locus YOR061W, strain CKA2, hits give low values 0.995 | S. cerevisiae deletion strains, locus YOR069W, strain VPS5, hits give low values 0.989 | S. cerevisiae deletion strains, locus YOR070C, strain gyp1, hits give low values 1 | S. cerevisiae deletion strains, locus YOR080W, strain dia2, hits give low values 1.02 | S. cerevisiae deletion strains, locus YOR083W, strain WHI5, hits give low values 1.02 | S. cerevisiae deletion strains, locus YOR106W, strain vam3, hits give low values 1.05 | S. cerevisiae deletion strains, locus YOR136W, strain idh2, hits give low values 0.975 | S. cerevisiae deletion strains, locus YOR144C, strain elg1, hits give low values 0.984 | S. cerevisiae deletion strains, locus YOR184W, strain ser1, hits give low values 1.01 | S. cerevisiae deletion strains, locus YOR231W, strain MKK1, hits give low values 0.974 | S. cerevisiae deletion strains, locus YOR265W, strain rbl2, hits give low values 1 | S. cerevisiae deletion strains, locus YOR270C, strain vph1, hits give low values 1.02 | S. cerevisiae deletion strains, locus YOR290C, strain snf2, hits give low values 1.04 | S. cerevisiae deletion strains, locus YOR316C, strain cot1, hits give low values 0.984 | S. cerevisiae deletion strains, locus YPL051W, strain arl3, hits give low values 1.01 | S. cerevisiae deletion strains, locus YPL078C, strain atp4, hits give low values 1.01 | S. cerevisiae deletion strains, locus YPL106C, strain sse1, hits give low values 1.03 | S. cerevisiae deletion strains, locus YPL240C, strain hsp82, hits give low values 1.02 | S. cerevisiae deletion strains, locus YPL241C, strain CIN2, hits give low values 0.996 | S. cerevisiae deletion strains, locus YPL256C, strain CLN2, hits give low values 1 | S. cerevisiae deletion strains, locus YPR119W, strain clb2, hits give low values 0.996 | S. cerevisiae deletion strains, locus YPR141C, strain kar3, hits give low values 0.974 | S. cerevisiae deletion strains, locus YPR163C, strain tif3, hits give low values 0.996 | S. cerevisiae deletion strains, locus YPR167C, strain met16, hits give low values 0.989 | S. cerevisiae deletion strains, strain wtn01, hits give low values 1.01 | S. cerevisiae strains, strain wild type, hits give low values 1
